Screening results as filed in PubChem BioAssay.
DAT uptake mod = modulates human dopamine transporter uptake under cocaine; Q01959; LLC-PK1 hDAT cells, [14C]-dopamine uptake with cocaine IC80; actives deviate in either direction; B-score at 10 µM; 110,000 compounds, 1.3% hits; AID 449768;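 active = Z score or B-score, a plate-position-corrected score, falls beyond the plate's 99.7% confidence bounds, in either direction; inactive = both scores lie inside the 99.7% bounds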;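 also: scored against the spread of the other compound wells on the same plate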
PLAP act = activates human placental alkaline phosphatase; P05187; purified PLAP enzyme, luminescent substrate read-out; hits give high values; activation fold at 20 µM; 96,000 compounds, 1.2% hits; in the data active = activation fold above about 2
Target sequence (P05187 whole entry, looked up): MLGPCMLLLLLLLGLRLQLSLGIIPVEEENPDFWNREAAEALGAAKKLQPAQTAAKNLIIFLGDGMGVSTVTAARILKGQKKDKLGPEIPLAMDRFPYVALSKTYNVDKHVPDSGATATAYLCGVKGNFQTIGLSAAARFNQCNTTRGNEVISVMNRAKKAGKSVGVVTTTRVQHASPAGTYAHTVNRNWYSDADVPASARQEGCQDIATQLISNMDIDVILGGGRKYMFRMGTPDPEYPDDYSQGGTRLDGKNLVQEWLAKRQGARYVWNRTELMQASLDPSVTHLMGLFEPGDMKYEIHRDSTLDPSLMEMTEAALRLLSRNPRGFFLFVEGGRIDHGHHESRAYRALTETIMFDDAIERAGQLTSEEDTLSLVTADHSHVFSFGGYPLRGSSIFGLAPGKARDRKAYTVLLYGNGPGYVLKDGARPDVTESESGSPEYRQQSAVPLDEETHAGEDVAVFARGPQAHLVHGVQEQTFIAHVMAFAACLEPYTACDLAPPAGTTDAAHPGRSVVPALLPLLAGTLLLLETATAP
PostGolgi ctrl = growth of the yeast control strain, post-Golgi counter-screen; efflux-deficient yeast background strain, growth absorbance A615, 16 h; 98,000 compounds, 5% hits; inhibition, % at 10 µM
PostGolgi yeast = growth inhibition of a yeast mutant, post-Golgi transport screen. post-Golgi transport phenotypic cell assay. inhibition, % at 10 µM. 98,000 compounds, 0.9% hits. AID 739;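 also: yeast cells grown in 1536-well plates; yeast grown about 18 h at 30C before absorbance read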
D1 allo mod = allosterically modulates the human D1 dopamine receptor. P21728. HEK293 D1, CRE-luciferase, dopamine EC30 potentiation; actives deviate in either direction. 58,000 compounds, 5.9% hits. AID 641. B-score at 10 µM;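 active = luminescence count or its row- and column-corrected plate score outside the 99.7% band of the plate's sample wells, on either side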
Cav3 T inh = human Cav3.2 channel inhibition, primary screen; Cav3.2-expressing cells, Fluo-4 calcium fluorescence FDSS; hits give low values; 100,000 compounds, 4% hits; AID 449739; O95180; B-score at 10 µM;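 active = single-dose well whose peak fluorescence ratio is a statistical outlier from its plate by either plate-standardised score or position-corrected B-score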
D1 mod confirm = confirmation of human D1 dopamine receptor allosteric modulators. shares compounds with D1 allo mod. HEK293 D1 CRE-luciferase, dopamine EC30 potentiation; hits give high values. luminescence at 10 µM. 2,200 compounds, 88% hits. AID 642;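 active = luminescence in either of two replicates above the same-plate mean plus 3 SD of the low-dose dopamine control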
D1 no dopamine = activates D1 CRE-luciferase signal without dopamine present; 1,900 compounds, 0.8% hits; shares compounds with D1 allo mod; luminescence at 10 µM; AID 646; HEK293 D1 CRE-luciferase, luminescence, no dopamine; hits give high values; in the data active = luminescence above about 3900
Isoprot counter = alters isoproterenol CRE-luciferase response in HEK293 cells; 2,200 compounds, 63% hits; calls only at 10 µM; AID 647; HEK293 D1 CRE-luciferase, isoproterenol EC30 counter-screen; shares compounds with D1 allo mod;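 active = luminescence in either replicate above plate mean of wells with a partly effective reference agonist dose plus 3 SD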;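 also: isoproterenol raises cAMP through native beta-adrenoceptor Gs so signal bypasses D1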
Numbers without * were called inactive; i = inactive; . = not tested or not shown; + = active, no number. An excerpt weighted towards active compounds, which were near 12% of everything screened. Rule as the data show it, unless noted: active = inhibition above about 30%; inactive = the rest.

SMILES | DAT uptake mod | PLAP act | PostGolgi ctrl | PostGolgi yeast | D1 allo mod | Cav3 T inh | D1 mod confirm | D1 no dopamine | Isoprot counter
Cc1onc(-c2ccccc2)c1C(=O)N1CCN(C/C=C/c2ccccc2)CC1 | 2 | 1.7 | 16 | 0 | -0.028 | . | . | . | .
CC(C)C(=O)Nc1cccc(C(=O)NCc2ccc3c(c2)OCO3)c1 | 0.74 | . | . | . | -0.65 | -0.065 | . | . | .
COc1ccc(CCNC(=O)CSc2nnc(-c3cccc(C)c3)o2)cc1OC | 0.1 | 1.2 | 3 | 1 | 1.6 | -0.77 | . | . | .
CCc1nc(N2CCCCC2)c2oc3ccccc3c2n1 | -0.61 | 1.4 | 21 | -1 | 6.3* | -1.2 | 6440* | 1852 | i
CCSc1oc(-c2ccco2)nc1S(=O)(=O)c1ccc(F)cc1 | -0.42 | 0.9 | 1 | 0 | 4.6* | -1.9 | 11820* | 1660 | i
CC(C)(C)Nc1nc(NC(C)(C)C)nc(-n2ccnc2)n1 | -1.1 | 0.7 | 33* | 0 | 5.7* | -0.16 | 17956* | 2972 | +
Cc1ccc(NC(=O)c2nc[nH]c2C(=O)NCC(=O)OC(C)(C)C)cc1 | -1.9 | . | . | . | . | -0.31 | . | . | .
Cc1ccc(C(=O)N2CCCC(c3nc4c(nnn4Cc4ccccc4)c(=O)[nH]3)C2)cc1 (stereo not drawn) | 1.9 | 1.1 | -1 | 23 | 3.4* | 1.8 | 9432* | . | +
COc1ccc(-c2noc(CCC(N)=O)n2)cc1OC | -0.89 | 1 | 13 | 0 | 3.6* | 0.83 | 13684* | 1704 | i
O=C(NCc1ccco1)c1cnn2c(C(F)F)cc(-c3ccccc3)nc12 | -0.4 | 0.8 | 10 | 21 | 5.2* | 0.3 | 7604* | 1664 | +
Cc1ccc2c(c1)N(CC(=O)NC1CCCCC1C)C(=O)CO2 (stereo not drawn) | 0.087 | 1.1 | -3 | -2 | -0.2 | 1.6 | . | . | .
CCCS(=O)(=O)N1CCC(C(=O)NCCCOCC)CC1 | 0.76 | 1 | 0 | 1 | -0.43 | -2.9 | . | . | .
CS(=O)(=O)N1c2ccccc2[C@]2(Br)C[C@H]3C(=O)N[C@@H](Cc4ccccc4)C(=O)N3[C@H]12 | 0.71 | . | . | . | . | 0.43 | . | . | .
COC(=O)c1cc(S(=O)(=O)N2CCOCC2)ccc1Sc1ccccc1N | -1 | 1 | 1 | 2 | 0.22 | 0.3 | . | . | .
CC(=O)NCCn1c(SCc2ccccc2F)nc2ccccc2c1=O | 0.76 | 1.1 | 5 | 0 | 9.1* | -0.73 | 8204* | 1528 | +
O=C(NC1CCCCCC1)c1ccc(S(=O)(=O)NCc2ccco2)cc1 | -0.073 | 1.1 | -10 | -2 | . | -1.7 | . | . | .
CS(=O)(=O)c1nc(-c2ccccc2)cc(C(F)(F)F)n1 | . | . | 51* | 26 | 4.1* | . | 6308* | . | i
CCOc1ccc(CC(=O)C2C(=O)CCCC2=O)cc1OCC | 0.028 | 0.8 | 15 | -2 | 4.3* | -0.042 | 10588* | 1684 | +
CCn1c(=O)c(C(=O)NCc2cccnc2)c(O)c2ccccc21 | -8.4* | 0.9 | 5 | 3 | 4.8* | -0.026 | 13308* | 1676 | i
O=C(Nc1ccccc1)c1ccn[nH]1 | 0.047 | 1 | -2 | 0 | . | 0.054 | . | . | .
Cc1ccc(-c2cc(C(F)F)nc(NCC3CCCO3)n2)cc1 (stereo not drawn) | 1.3 | . | 32* | 7 | 3.3* | -3.3 | 14888* | . | +
c1ccc(-c2nc3ccccc3c3nncn23)cc1 | . | 0.7 | 11 | -3 | 7.2* | . | 7952* | 1508 | i
O=C(Nc1ccccc1C(=O)NCc1ccco1)c1ccccc1 | -0.28 | 1 | 6 | 10 | 5.3* | . | 10828* | . | +
COc1ccc(C2NC(=O)NC(O)(C(F)(F)F)C2C(=O)c2ccc(C)cc2)cc1 (stereo not drawn) | 0.54 | 1.2 | 2 | -34 | -0.14 | -3 | . | . | .
CNC[C@H](O)c1cccc(O)c1 | 0.056 | . | . | . | 17* | -0.063 | 11024* | 5672* | +
SMILES | DAT uptake mod | PLAP act | PostGolgi ctrl | PostGolgi yeast | D1 allo mod | Cav3 T inh | D1 mod confirm | D1 no dopamine | Isoprot counter
CCN=C1SC(C(N)=O)CC(=O)N1CC (stereo not drawn) | -0.34 | 0.9 | 8 | 3 | 6.3* | -1.5 | 10588* | 1464 | i
Fc1cccc(Nc2cc(-n3cccn3)ncn2)c1 | 0.47 | . | 8 | 11 | 8.5* | -0.35 | 8308* | 1684 | +
COc1ccc(NC(=O)c2ccc(NS(=O)(=O)c3c(C)noc3C)cc2)cc1OC | -0.0083 | 1 | -4 | 2 | 8.8* | -0.049 | 5712* | 1524 | i
CCc1nnc(NC(=O)CSc2ncc(-c3ccccc3)n2CC)s1 | -0.0026 | 1.5 | 22 | -2 | 3.5* | -1 | 8216* | 1656 | i
COc1ccccc1S(=O)Cc1ccc(C(=O)NCCc2ccc(Cl)cc2)o1 (stereo not drawn) | 1.5 | 1.5 | 10 | -9 | -2.8 | -0.81 | . | . | .
COc1ccccc1NC(=O)c1ccc(-c2ccc(Br)cc2)o1 | -0.78 | 0.8 | -8 | -9 | . | 0.038 | . | . | .
COc1ccccc1CNC(=O)c1ccc(NS(=O)(=O)c2c(C)noc2C)cc1 | -0.75 | 1.2 | -9 | 9 | 4.2* | -1.6 | 6660* | 1648 | i
COc1ccc(CCNC(=O)c2cnc3scc(C)n3c2=O)cc1OC | 0.73 | . | 5 | 7 | 40* | 0.29 | 17580* | 1900 | +
COC(=O)c1ccccc1NC(=O)CN(CCc1ccccc1)S(C)(=O)=O | -0.22 | 1.1 | -3 | 3 | 0.38 | -0.84 | . | . | .
CC1(c2ccc(Cl)cc2Cl)OCC(Cn2ccnc2)O1 (stereo not drawn) | -0.2 | 0.9 | 25 | -2 | -0.01 | 0.0025 | . | . | .
CCCCN1CN(S(=O)(=O)c2cccs2)c2nc3ccccc3nc21 | -0.19 | 0.9 | -1 | 8 | 8.4* | 0.58 | 13480* | 1328 | +
CCCNC(=O)c1cc2nc(-c3ccccc3)cc(C(F)(F)F)n2n1 | 0.45 | . | . | . | . | 0.6 | . | . | .
CC(C)(C)C(=O)c1sc(Nc2ccccc2)nc1N | 1.3* | 1 | 25 | -7 | 12* | -1.8 | 16628* | 1584 | +
Cc1ccc(NC2=NCC(=O)N2Cc2ccc3c(c2)OCO3)cc1 | 0.9 | 1.2 | 16 | 3 | . | -0.67 | . | . | .
c1ccc(Cn2c(-c3ccco3)nc3nc4ccccc4nc32)cc1 | 0.031 | 0.9 | 15 | 4 | 3.5* | -0.056 | 7452* | 1544 | +
N#CC1=C(N)NC(SCC(=O)O)=C(C#N)C12CCCC2 | 0.19 | 1.2 | 7 | 1 | -0.8 | . | . | . | .
COc1ccc(C(=O)NCCSCc2ccccc2C)cc1 | 1.8 | 0.9 | 19 | -2 | . | -2.2 | . | . | .
Cc1cccc(Cn2cnc3ccccc32)c1 | -0.64 | 0.7 | 9 | 3 | . | -1 | . | . | .
